# Reference: PubChem BioAssay AID623992 (NMMLSC, 2012)
# Entries with a potency or affinity are not part of this list. Activity calls are given as the source filed them.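 How the source made its calls: active means compounds whose fitted half-maximal effective concentration for blocking dye efflux is below 100 µM; inactive means the rest.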
# Biological target: Benomyl/methotrexate resistance protein (Candida albicans) (UniProt P28873)
# Assay: CaMdr1 efflux pump inhibitor potency, dose response, singleplex, Cherry Pick2 set (AID 623992)
# Details: S. cerevisiae AD/CaMDR1, Nile Red efflux, flow cytometry; series mostly up to 100 µM
# Chain of Benomyl/methotrexate resistance protein (Candida albicans) (P28873 whole entry, looked up): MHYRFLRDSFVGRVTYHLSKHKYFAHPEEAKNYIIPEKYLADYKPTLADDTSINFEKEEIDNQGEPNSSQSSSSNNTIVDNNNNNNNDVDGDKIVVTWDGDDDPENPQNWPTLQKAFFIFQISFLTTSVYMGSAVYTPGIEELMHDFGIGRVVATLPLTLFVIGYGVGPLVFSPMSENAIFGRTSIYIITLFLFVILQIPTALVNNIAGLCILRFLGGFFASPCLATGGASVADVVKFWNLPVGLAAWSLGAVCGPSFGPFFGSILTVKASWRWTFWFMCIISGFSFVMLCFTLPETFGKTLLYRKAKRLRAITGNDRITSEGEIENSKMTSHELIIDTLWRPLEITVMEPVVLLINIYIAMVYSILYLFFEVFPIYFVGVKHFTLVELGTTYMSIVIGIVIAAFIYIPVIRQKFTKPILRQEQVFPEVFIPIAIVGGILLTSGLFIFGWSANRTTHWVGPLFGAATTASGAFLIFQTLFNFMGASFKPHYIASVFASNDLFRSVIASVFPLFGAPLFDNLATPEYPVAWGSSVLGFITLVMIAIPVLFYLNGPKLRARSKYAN
row,SMILES,outcome
1,O=C(Nc1ccccc1)C1=C[C@@H](c2ccc(Br)cc2)C[C@@H](OCCCCO)O1,inactive
2,CCc1ccc(C2=NN(c3ccc(S(N)(=O)=O)cc3)C(c3ccc(F)cc3)C2)cc1 (stereo unspecified),inactive
3,COc1ccc([C@H]2CC(=O)C=C(c3ccnc4ccc(Cl)cc34)C2)cc1,inactive
4,COc1ccc(C(=O)OCCc2ccc(O)cc2)cc1,inactive
5,O=C(C1CCCN(c2ncnc3c2nc2n3CCCCC2)C1)N1CCN(c2cccc(Cl)c2)CC1 (stereo unspecified),inactive
6,COc1ccc(-c2sc3ccccc3c2-c2ccc(OCCN(C)C)cc2)cc1,inactive
7,Nc1ccc(C(=O)OCCc2ccccc2)cc1,inactive
8,COc1ccc(C(=O)NC2CC(C)(C)Cc3c2cnn3-c2ccccc2)c(OC)c1 (stereo unspecified),inactive
9,O=C1C(Cc2ccccc2)Nc2ncnc(N3CCN(c4ccccc4)CC3)c2N1Cc1ccccc1 (stereo unspecified),inactive
10,NS(=O)(=O)c1ccc(N2N=C(c3ccccc3)CC2c2ccc(Br)cc2)cc1 (stereo unspecified),inactive
11,COc1ccc(S(=O)(=O)N(C)C[C@H]2Oc3c(NC(=O)NC4CCCCC4)cccc3C(=O)N([C@H](C)CO)C[C@@H]2C)cc1,inactive
12,COc1ccc2nc(NC(=O)c3cccs3)sc2c1,inactive
13,O=C(NCCc1ccc(Cl)cc1)C1CCC(CNc2nc(=S)[nH]c3ccccc23)CC1 (stereo unspecified),inactive
14,Cc1ccc2c(c1)[C@H]1[C@H](CO2)[C@H](c2ccccc2)[C@]2(C)C(=O)Nc3cc(F)c(F)cc3C(=O)N12,inactive
15,NS(=O)(=O)c1ccc(N2N=C(c3ccccc3)CC2c2ccc(F)cc2)cc1 (stereo unspecified),inactive
16,O=C(CSc1nnc(Cc2cccs2)n1Cc1ccco1)Nc1cccc(Cl)c1,inactive
